Inconclusive results are not listed. Calls of active or inactive are those of the source. Unless noted, calls come from the whole dose curve; as a rule, active = well fitted curve in either direction with a large enough effect (not every such curve was filed as active); inconclusive = small, poorly fitted or top-dose-only effect, or another doubt; inactive = flat fitted curve, though single readings scatter.
Legend:
[1] = molecular target: Lysosomal acid glucosylceramidase (Homo sapiens) (UniProt P04062); test: Glucocerebrosidase-p2 (AID 348; in the data active = potency below about 10 µM; note: potency is the fitted concentration of half-maximal effect); conditions: purified GBA, blue fluorogenic substrate, 40 min
How it was run: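 Normal human glucocerebrosidase (0.2 nM) with blue fluorogenic substrate (80 uM final) in citrate/phosphate pH 5.9 with 10mM sodium taurocholate, 0.01% tween-20; 40 min RT, NaOH/glycine stop; fluorescence Ex 365/Em 440; AC50 from a titration from 0.6 nM upwards.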

[2] = AP1 Signaling Pathway (AID 357); conditions: ME-180 AP-1-bla reporter, EGF-induced, beta-lactamase ratio, 5 h; at 7.69 µM (top of the series) unless noted; note: % is set by controls: 0 for no effect and ±100 for the full control effect
How it was run: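 In this screen, ME-180 cells in Opti-MEM with 0.5% dialyzed FBS received EC50 EGF and compound titrations for 5 h. AP-1 reporter beta-lactamase was detected via CCF4 ratio, giving AC50 for positive and negative modulators.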

[3] = molecular target: Cytochrome P450 1A2 (Homo sapiens) (UniProt P05177); test: p450-cyp1a2 (AID 410; calls by dose curve; note: potency is the fitted concentration of half-maximal effect;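 for activity change, negative = inhibition: -100% = full effect of reference inhibitor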); conditions: recombinant CYP1A2, luciferin-ME demethylation, luminescence; series mostly up to 11.4 µM
How it was run: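 20nM CYP1A2, 100uM Luciferin-ME (=Km), 100mM KPO4; cpd 10 min RT; +NADPH regen, 60 min RT; stop/detect 20 min; luminescence. Normalized to furafylline 57 uM = full inhibition.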

[4] = NFAT Signaling Pathway (AID 444); conditions: Jurkat NFAT-bla M1, carbachol, beta-lactamase ratio, 5 h; at 7.69 µM (top of the series) unless noted;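 note: carbachol stimulus at about its EC50 of 1 µM final; % is set by controls: 0 for no effect and ±100 for the full control effect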
How it was run: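 Jurkat cells with NFAT-driven β-lactamase reporter and co-expressed M1 receptor, stimulated with carbachol (final 1 uM, ~EC50), compound titration, 5 h at 37 °C. CCF4 loaded 1 h at RT; 460/530 nm ratio gave %activity and AC50.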

[5] = Stat Signaling Pathway (AID 446); conditions: ME-180 (cervical carcinoma) SIE beta-lactamase reporter, IL-6 stimulated, 5 h; at 7.69 µM (top of the series) unless noted;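 note: ME-180 cervical cancer cells given 40 pM IL-6 alongside compound; SIE-controlled beta-lactamase reporter measured as 460/530 nm FRET emission ratio; % is set by controls: 0 for no effect and ±100 for the full control effect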
How it was run: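 Compound effects on IL-6-induced STAT reporter activity were measured in ME-180 cells. After overnight culture, cells were co-treated with 40 pM IL-6 for 5 hrs before beta-lactamase substrate loading at room temperature.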

[6] = molecular target: Glucocorticoid receptor (Homo sapiens) (UniProt P04150); test: GR-GFP Redistribution (AID 450;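 active = compounds whose dose series gives a full or clear partial fitted curve of increased nuclear translocation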; note: potency is the fitted concentration of half-maximal effect); conditions: U2OS GR-GFP nuclear translocation, laser cytometry, 2 h
[7] = molecular target: Glucocorticoid receptor (Homo sapiens) (UniProt P04150); test: GR-EFC Redistribution (AID 451; calls by dose curve; note: potency is the fitted concentration of half-maximal effect); conditions: CHO-K1 GR-EFC translocation, beta-gal luminescence, 2 h
How it was run: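 CHO-K1 cells expressing nuclear EA and GR-ED fragments of b-gal; compounds titrated up to 46 uM final, 2 h at 37 C. GR nuclear translocation read as complemented b-gal luminescence after 1 h RT detection.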

[8] = molecular target: Mitogen-activated protein kinase 10 (Mus musculus) (UniProt Q61831); test: JNK3 AlphaScreen Assay (AID 530); conditions: JNK3 lysate, c-Jun phosphorylation; series mostly up to 11.4 µM;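 note: kinase came from lysate of stimulated human HepG2 cells; signal reports phosphorylation of biotinylated GST-cJun 1-79 at Ser73 with 10 µM ATP; % is set by controls: 0 for no effect and ±100 for the full control effect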
How it was run: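 HepG2 lysate (IL-1b/TNFa pre-activated) + biotin-GST-cJun 1-79 + anti-pSer73 cJun; cpd titration, 15 min RT; ATP 10 uM start; Tris pH 7.6, MgCl2, DTT, vanadate; beads in EDTA buffer; AlphaScreen.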

[9] = molecular target: 3',5'-cyclic-AMP phosphodiesterase 4B (Homo sapiens) (UniProt Q07343); test: qHTS Assay for Inhibitors of PDE-IV (AID 607; active = well fitted activation curve with a large enough effect in the main read-out, with a control signal flat, not every such curve was filed as active; note: % of control where 0% means no effect); conditions: HEK293 ACTOne CNG channel cells, membrane potential fluorescence; series mostly up to 22.9 µM
How it was run: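 ACTOne HEK293 cells carry a modified cAMP-gated CNG channel and express endogenous PDE4; plated 1000 cells/well, compounds up to 22.9 uM final. Membrane-potential dye fluorescence (ex 535/em 590) was read; parental cells received 10 uM forskolin + 100 uM RO 20-1724.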

[10] = molecular target: Cytochrome P450 3A4 (Homo sapiens) (UniProt P08684); test: qHTS Assay for Activators of Cytochrome P450 3A4 (AID 885; active = well fitted curve in the direction sought with a large enough effect; an effect the other way counts as inactive or inconclusive; note: nearly all actives have a fitted effect of over 65% in size); conditions: recombinant CYP3A4, Luciferin-PPXE luminescence, 60 min; series mostly up to 11.4 µM
How it was run: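 CYP3A4 activity: Luciferin-PPXE O-dealkylation, 25uM substrate, 200mM KPO4, RT throughout. Read-out is luciferase luminescence; higher values reflect activation.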

[11] = molecular target: Cytochrome P450 3A4 (Homo sapiens) (UniProt P08684); test: qHTS Assay for Inhibitors and Substrates of Cytochrome P450 3A4 (AID 884; active = well fitted curve in the direction sought with a large enough effect; an effect the other way counts as inactive or inconclusive; note: potency is the fitted concentration of half-maximal effect; nearly all actives have a fitted effect of over 50% in size); conditions: recombinant CYP3A4, Luciferin-PPXE luminescence; series mostly up to 57.1 µM
How it was run: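 Luminescent readout of luciferin produced by CYP3A4 (20 nM) dealkylation of Luciferin-PPXE, 25 uM (its KM). NADPH-driven reaction ran 60 min at RT after 10 min compound preincubation; data scaled to 57 uM ketoconazole as 100% inhibition.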

[12] = Confirmation and Secondary Assay for Modulators of Hemoglobin Beta Chain Splicing at IVS2 654 locus (AID 910; active = well fitted curve in the direction sought with a large enough effect; an effect the other way counts as inactive or inconclusive;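 note: HeLa cells stably carrying EGFP split by mutant beta-globin IVS2-654 intron; % of control where 0% means no effect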); conditions: HeLa EGFP-654 splicing reporter, GFP fluorescence, 48 h; series mostly up to 38.3 µM
How it was run: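 HeLa cells stably expressing EGFP interrupted by β-globin IVS2-654 intron, seeded overnight in Opti-MEM/2% FCS, then treated 2 days at 37 °C. Restored splicing read as total peak GFP intensity per well by laser scanning cytometry (488 nm excitation, 500–520 nm emission); 500 nM antisense PNA as control.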

[13] = molecular target: Cytochrome P450 2C19 (Homo sapiens) (UniProt P33261); test: qHTS Assay for Inhibitors and Substrates of Cytochrome P450 2C19 (AID 899; active = well fitted curve in the direction sought with a large enough effect; an effect the other way counts as inactive or inconclusive; note: potency is the fitted concentration of half-maximal effect; nearly all actives have a fitted effect of over 60% in size); conditions: recombinant CYP2C19, luciferin-H EGE luminescence; series mostly up to 11.4 µM
How it was run: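 5 nM human CYP2C19 with 10uM Luciferin-H EGE (at KM) in 50mM KPO4, compound preincubated 10 min at 37C, then NADPH regeneration for 60 min at 37C. Luciferin read by luminescence after detection reagent; normalized to 57uM ketoconazole as full inhibition.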

Sequence of Cytochrome P450 1A2 (Homo sapiens) (P05177 whole entry, looked up): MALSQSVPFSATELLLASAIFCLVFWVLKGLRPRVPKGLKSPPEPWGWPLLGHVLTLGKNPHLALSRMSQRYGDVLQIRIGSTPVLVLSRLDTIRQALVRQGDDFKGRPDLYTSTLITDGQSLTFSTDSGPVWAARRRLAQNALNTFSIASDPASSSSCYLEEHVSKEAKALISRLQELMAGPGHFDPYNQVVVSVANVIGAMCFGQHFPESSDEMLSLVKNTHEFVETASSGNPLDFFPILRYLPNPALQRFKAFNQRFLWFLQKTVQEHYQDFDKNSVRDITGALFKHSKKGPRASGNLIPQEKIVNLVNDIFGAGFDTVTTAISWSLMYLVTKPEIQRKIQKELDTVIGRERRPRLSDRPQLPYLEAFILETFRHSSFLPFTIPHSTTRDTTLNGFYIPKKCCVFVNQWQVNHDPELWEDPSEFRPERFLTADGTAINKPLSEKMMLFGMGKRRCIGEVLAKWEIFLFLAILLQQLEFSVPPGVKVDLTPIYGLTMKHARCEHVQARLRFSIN
Sequence of Cytochrome P450 3A4 (Homo sapiens) (P08684 whole entry, looked up): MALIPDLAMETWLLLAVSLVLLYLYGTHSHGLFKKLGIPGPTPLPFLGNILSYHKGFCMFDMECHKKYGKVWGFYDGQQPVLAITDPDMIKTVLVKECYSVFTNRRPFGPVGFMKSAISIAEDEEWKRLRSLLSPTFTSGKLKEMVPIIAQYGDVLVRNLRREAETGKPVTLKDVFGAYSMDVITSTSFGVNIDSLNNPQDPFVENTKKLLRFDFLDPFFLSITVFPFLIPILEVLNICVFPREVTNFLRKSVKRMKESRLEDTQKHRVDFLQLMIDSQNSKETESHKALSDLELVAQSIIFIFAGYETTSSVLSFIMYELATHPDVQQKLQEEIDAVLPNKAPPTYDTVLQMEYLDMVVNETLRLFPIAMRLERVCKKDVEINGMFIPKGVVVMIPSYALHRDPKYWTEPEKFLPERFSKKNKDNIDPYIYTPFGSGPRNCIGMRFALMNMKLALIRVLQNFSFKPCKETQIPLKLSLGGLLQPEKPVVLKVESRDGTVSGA
Sequence of Glucocorticoid receptor (Homo sapiens) (P04150 whole entry, looked up, the tested form may be a part): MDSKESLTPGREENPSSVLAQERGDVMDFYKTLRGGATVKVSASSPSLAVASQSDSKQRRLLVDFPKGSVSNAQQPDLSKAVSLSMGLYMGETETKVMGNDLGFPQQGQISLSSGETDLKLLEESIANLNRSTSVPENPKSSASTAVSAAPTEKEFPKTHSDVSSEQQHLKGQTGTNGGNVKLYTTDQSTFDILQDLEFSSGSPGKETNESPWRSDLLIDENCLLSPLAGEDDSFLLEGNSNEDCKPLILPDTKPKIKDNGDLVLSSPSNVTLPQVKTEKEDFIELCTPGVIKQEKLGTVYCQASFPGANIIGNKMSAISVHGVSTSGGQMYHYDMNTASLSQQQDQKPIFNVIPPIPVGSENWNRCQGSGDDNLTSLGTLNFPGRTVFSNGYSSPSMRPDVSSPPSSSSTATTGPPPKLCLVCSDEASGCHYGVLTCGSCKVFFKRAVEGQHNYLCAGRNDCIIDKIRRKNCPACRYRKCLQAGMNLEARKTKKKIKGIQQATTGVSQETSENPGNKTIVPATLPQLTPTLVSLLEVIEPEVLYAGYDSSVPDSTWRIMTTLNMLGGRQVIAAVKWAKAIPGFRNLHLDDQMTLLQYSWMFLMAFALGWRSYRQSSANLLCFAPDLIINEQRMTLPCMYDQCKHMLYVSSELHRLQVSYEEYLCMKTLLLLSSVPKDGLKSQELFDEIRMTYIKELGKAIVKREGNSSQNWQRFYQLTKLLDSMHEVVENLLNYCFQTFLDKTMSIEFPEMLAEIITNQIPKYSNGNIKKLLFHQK
Sequence of Lysosomal acid glucosylceramidase (Homo sapiens) (P04062 whole entry, looked up): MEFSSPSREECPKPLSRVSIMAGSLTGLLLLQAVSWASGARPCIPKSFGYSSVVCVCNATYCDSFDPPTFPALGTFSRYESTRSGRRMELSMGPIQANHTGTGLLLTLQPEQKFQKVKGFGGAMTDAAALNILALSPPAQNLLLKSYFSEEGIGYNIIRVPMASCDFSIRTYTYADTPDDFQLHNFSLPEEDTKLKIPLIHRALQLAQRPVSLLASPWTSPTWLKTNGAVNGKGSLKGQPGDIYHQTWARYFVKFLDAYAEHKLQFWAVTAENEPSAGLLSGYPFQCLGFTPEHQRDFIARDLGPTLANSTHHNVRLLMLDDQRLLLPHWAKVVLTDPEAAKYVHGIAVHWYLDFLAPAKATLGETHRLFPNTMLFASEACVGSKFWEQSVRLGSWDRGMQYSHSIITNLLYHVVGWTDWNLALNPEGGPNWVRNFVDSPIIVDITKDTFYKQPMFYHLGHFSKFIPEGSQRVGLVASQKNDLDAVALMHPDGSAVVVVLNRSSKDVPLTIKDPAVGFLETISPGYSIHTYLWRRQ
Sequence of 3',5'-cyclic-AMP phosphodiesterase 4B (Homo sapiens) (Q07343 whole entry, looked up): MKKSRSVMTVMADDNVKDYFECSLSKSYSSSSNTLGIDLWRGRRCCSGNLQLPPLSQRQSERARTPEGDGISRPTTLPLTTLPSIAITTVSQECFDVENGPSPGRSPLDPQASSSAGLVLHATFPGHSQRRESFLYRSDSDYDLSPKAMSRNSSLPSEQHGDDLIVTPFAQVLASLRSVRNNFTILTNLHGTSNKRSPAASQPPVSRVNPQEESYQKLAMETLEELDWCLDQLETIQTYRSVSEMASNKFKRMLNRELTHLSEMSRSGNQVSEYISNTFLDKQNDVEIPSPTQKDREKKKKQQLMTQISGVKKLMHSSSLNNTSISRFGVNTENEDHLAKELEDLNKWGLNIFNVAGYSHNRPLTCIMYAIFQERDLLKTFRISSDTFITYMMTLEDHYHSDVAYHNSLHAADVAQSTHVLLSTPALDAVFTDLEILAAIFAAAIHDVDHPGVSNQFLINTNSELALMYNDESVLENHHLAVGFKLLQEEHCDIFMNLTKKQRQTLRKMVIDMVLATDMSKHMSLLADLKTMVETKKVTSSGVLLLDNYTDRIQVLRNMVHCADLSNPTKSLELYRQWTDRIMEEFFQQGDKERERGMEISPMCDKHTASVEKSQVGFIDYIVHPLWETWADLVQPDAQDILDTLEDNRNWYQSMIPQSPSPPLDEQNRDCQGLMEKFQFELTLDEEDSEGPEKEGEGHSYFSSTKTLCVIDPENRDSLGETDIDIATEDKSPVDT
Sequence of Cytochrome P450 2C19 (Homo sapiens) (P33261 whole entry, looked up): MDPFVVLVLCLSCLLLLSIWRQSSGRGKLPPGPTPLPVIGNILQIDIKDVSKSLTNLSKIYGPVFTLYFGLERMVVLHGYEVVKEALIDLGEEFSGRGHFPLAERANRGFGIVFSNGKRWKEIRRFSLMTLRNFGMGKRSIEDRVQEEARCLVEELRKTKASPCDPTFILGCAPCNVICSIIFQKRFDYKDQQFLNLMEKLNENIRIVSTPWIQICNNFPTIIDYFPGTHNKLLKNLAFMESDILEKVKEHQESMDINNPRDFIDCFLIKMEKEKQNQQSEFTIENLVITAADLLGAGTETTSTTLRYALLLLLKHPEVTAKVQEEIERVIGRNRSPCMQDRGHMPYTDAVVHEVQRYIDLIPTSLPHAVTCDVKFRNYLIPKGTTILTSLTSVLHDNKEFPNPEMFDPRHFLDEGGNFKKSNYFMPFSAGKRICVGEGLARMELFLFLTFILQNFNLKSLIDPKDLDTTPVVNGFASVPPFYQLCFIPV

O=C1C2=C(Nc3cc([N+](=O)[O-])ccc3N2)O[C@@H]1c1c[nH]c2ccc(COc3ccccc3)cc12
inactive: Potency [1] > 11.4 µM | activity change, negative = inhibition [2] -21.7% | activity change, negative = inhibition [4] 6.34% | activity, negative = inhibition [5] 0.333% | Potency [6] > 46 µM | Potency [7] > 9.22 µM | Potency [8] | Potency [9] | Potency [10]
active: Potency [3] 2.51 µM

C(=N/Nc1nnc2c(n1)[nH]c1ccccc12)/c1cccnc1
active: Potency [3] 0.631 µM | Potency [11] 3.98 µM
inactive: Potency [1] > 11.4 µM | activity change, negative = inhibition [2] -0.49% | activity change, negative = inhibition [4] 1.85% | activity, negative = inhibition [5] -7.13% | Potency [6] > 46 µM | Potency [7] > 9.22 µM | Potency [8] | Potency [9] | Potency [10]

COc1cc(Cl)c(CC(=O)c2c[nH]c3ccccc23)cc1OC
active: Potency [3] 1 µM | Potency [11] 2.51 µM
inactive: Potency [1] > 11.4 µM | activity change, negative = inhibition [2] -19.9% | activity change, negative = inhibition [4] 26.5% | activity, negative = inhibition [5] -15.8% | Potency [6] > 46 µM | Potency [7] > 9.22 µM | Potency [8] | Potency [9] | Potency [10]

COCCNc1nc(-c2ccc(C(=O)N(C)C)cc2)nc2ccccc12
active: Potency [3] 20 µM
inactive: Potency [1] > 11.4 µM | activity change, negative = inhibition [2] 11.7% | activity change, negative = inhibition [4] 17.9% | activity, negative = inhibition [5] 1.02% | Potency [6] > 46 µM | Potency [7] > 46 µM | Potency [8] | Potency [9] | Potency [10]

N=C(N)S[C@H]1c2ccccc2-c2cc([N+](=O)[O-])ccc21
inactive: Potency [1] > 11.4 µM | activity change, negative = inhibition [2] -7.27% | activity change, negative = inhibition [4] -0.855% | activity, negative = inhibition [5] -2.76% | Potency [6] > 46 µM | Potency [7] > 9.22 µM | Potency [8] | Potency [9] | Potency [10]
active: Potency [3] 0.158 µM | Potency [11] 5.01 µM

Nc1nc(SCc2ccccc2[N+](=O)[O-])c2[nH]cnc2n1
active: Potency [3] 5.01 µM | Potency [11] 3.16 µM
inactive: Potency [1] > 11.4 µM | activity change, negative = inhibition [2] -3.57% | activity change, negative = inhibition [4] 14.4% | activity, negative = inhibition [5] -8.39% | Potency [6] > 46 µM | Potency [7] > 9.22 µM | Potency [8] | Potency [9] | Potency [10]

CC(C)C[C@@H](N)C(=O)Nc1ccc2ccccc2c1
active: Potency [3] 1.58 µM
inactive: Potency [1] > 11.4 µM | activity change, negative = inhibition [2] 9.25% | activity change, negative = inhibition [4] 8.34% | activity, negative = inhibition [5] -2.09% | Potency [6] > 46 µM | Potency [7] > 9.22 µM | Potency [8] | Potency [9] | Potency [10]

CN1CCN(Cc2nc3cccc4c3c([n+]2[O-])-c2ccccc2-4)CC1
active: Potency [3] 1.26 µM
inactive: Potency [1] > 11.4 µM | activity change, negative = inhibition [2] -4.75% | activity change, negative = inhibition [4] 9.77% | activity, negative = inhibition [5] 6.12% | Potency [6] > 46 µM | Potency [7] > 9.22 µM | Potency [8] | Potency [9] | Potency [10]

COc1ccc2c(c1)Cc1cc(N=[N+]([O-])c3ccc4c(c3)Cc3cc(OC)ccc3-4)ccc1-2
active: Potency [3] 1.58 µM | Potency [11] 5.01 µM
inactive: Potency [1] > 11.4 µM | activity change, negative = inhibition [2] -9.92% | activity change, negative = inhibition [4] -17.3% | activity, negative = inhibition [5] -1.13% | Potency [6] > 46 µM | Potency [7] > 9.22 µM | Potency [8] | Potency [9] | Potency [10]

Cc1cnc(CNc2nc(-c3cccnc3)nc3ccccc23)cn1
inactive: Potency [1] > 11.4 µM | activity change, negative = inhibition [2] -11.8% | activity change, negative = inhibition [4] 0.457% | activity, negative = inhibition [5] -9.76% | Potency [6] > 46 µM | Potency [7] > 46 µM | Potency [8] | Potency [9] | Potency [10] | outcome [12]
active: Potency [3] 2.51 µM | Potency [11] 3.98 µM

CC(C)(C)CC(C)(C)c1ccc(O)c(C[N+](C)(C)[O-])c1
inactive: Potency [1] > 11.4 µM | activity change, negative = inhibition [2] 0.484% | activity change, negative = inhibition [3] -17.9% [at 2.29 µM] | activity change, negative = inhibition [4] 17.3% | activity, negative = inhibition [5] 0.425% | Potency [6] > 46 µM | Potency [7] > 9.22 µM | Potency [8] | Potency [9] | Potency [10]

Cc1cc(C(=O)CSC(=S)SC(C)(C)C)ccc1Cl
inactive: Potency [1] > 11.4 µM | activity change, negative = inhibition [2] 7.67% | activity change, negative = inhibition [4] -16.2% | activity, negative = inhibition [5] -27.2% | Potency [6] > 46 µM | Potency [7] > 9.22 µM | Potency [8] | Potency [9] | Potency [10]
active: Potency [3] 1.58 µM

O[C@@H](C1=C/C(=C\c2ccncc2)c2ccccc21)c1ccncc1
active: Potency [3] 0.1 µM | Potency [11] 0.794 µM | Potency [13] 0.158 µM
inactive: Potency [1] > 11.4 µM | activity change, negative = inhibition [2] 6.34% | activity change, negative = inhibition [4] -26.9% | activity, negative = inhibition [5] -15.9% | Potency [6] > 46 µM | Potency [7] > 9.22 µM | Potency [8] | Potency [9] | Potency [10]

c1nc(NCCc2cnc[nH]2)c2[nH]cnc2n1
inactive: Potency [1] > 11.4 µM | activity change, negative = inhibition [2] 3.43% | activity change, negative = inhibition [4] 6.94% | activity, negative = inhibition [5] 0.609% | Potency [6] > 46 µM | Potency [7] > 9.22 µM | Potency [8] | Potency [9] | Potency [10]
active: Potency [3] 5.01 µM
